# Measurements as given in article PMC5913336, “True equilibrium measurement of transcription factor-DNA binding affinities using automated polarization microscopy”.
# Biological target: T1, Ems (Drosophila melanogaster, UniProt P18488 373-462)
# T1 sequence: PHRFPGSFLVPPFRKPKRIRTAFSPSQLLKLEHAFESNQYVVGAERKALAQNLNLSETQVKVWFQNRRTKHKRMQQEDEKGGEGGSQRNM
# Experiment: FP; 33 mM phosphate pH 7.0, 90 mM NaCl, 0.01% Tween 20, 0.1 mM DTT, 0.5% agarose; room temperature
# Settings: tags: N-GST (pGEX-6P-1, kept); dsDNA, one strand shown
row,Sequence,binding signal
1,CGCGTAATTAGCTCA,1.07 Kd / Kd of best base at the position
2,CACGCAATTAGCTCA,2.2 Kd / Kd of best base at the position
3,CACGTAATCAGCTCA,40.1 Kd / Kd of best base at the position
4,CACGTAACTAGCTCA,72.2 Kd / Kd of best base at the position
5,CACGTAAGTAGCTCA,63.6 Kd / Kd of best base at the position
6,GACGTAATTAGCTCA,1.01 Kd / Kd of best base at the position
7,CACGTAATTACCTCA,1.46 Kd / Kd of best base at the position
8,CACGTAATTGGCTCA,8.18 Kd / Kd of best base at the position
9,CACCTAATTAGCTCA,1.08 Kd / Kd of best base at the position
10,CCCGTAATTAGCTCA,1.04 Kd / Kd of best base at the position
11,CACGTAATTAGCTGA,4.73 Kd / Kd of best base at the position
12,CACGTAATAAGCTCA,35.3 Kd / Kd of best base at the position
13,CACGTAATTAGATCA,2.14 Kd / Kd of best base at the position
14,CACGTAATTAGCTCC,3.56 Kd / Kd of best base at the position
15,CAGGTAATTAGCTCA,1.11 Kd / Kd of best base at the position
16,CACGTAATTAGCTCG,2.39 Kd / Kd of best base at the position
17,TACGTAATTAGCTCA,1.04 Kd / Kd of best base at the position
18,CACGTAATTTGCTCA,10.5 Kd / Kd of best base at the position
19,CACGTAGTTAGCTCA,74.7 Kd / Kd of best base at the position
20,CACGTGATTAGCTCA,30.7 Kd / Kd of best base at the position

row,Sequence,binding signal
1,CACGTAATTAGCGCA,6.39 Kd / Kd of best base at the position
2,CACGTAATTAGCCCA,4.42 Kd / Kd of best base at the position
3,CACGTAATTAACTCA,9.76 Kd / Kd of best base at the position
4,CACGTAATTAGCTAA,3.58 Kd / Kd of best base at the position
5,CACGAAATTAGCTCA,16.8 Kd / Kd of best base at the position
6,CACGTACTTAGCTCA,47.3 Kd / Kd of best base at the position
7,CACGTCATTAGCTCA,1.28 Kd / Kd of best base at the position
8,CTCGTAATTAGCTCA,1.19 Kd / Kd of best base at the position
9,CACGTAATTAGCACA,5.4 Kd / Kd of best base at the position
10,CAAGTAATTAGCTCA,1.41 Kd / Kd of best base at the position
11,AACGTAATTAGCTCA,1.04 Kd / Kd of best base at the position
12,CATGTAATTAGCTCA,1.24 Kd / Kd of best base at the position
13,CACGTTATTAGCTCA,26.4 Kd / Kd of best base at the position
14,CACGTAATTAGTTCA,3.85 Kd / Kd of best base at the position
15,CACGTAATGAGCTCA,6.94 Kd / Kd of best base at the position
16,CACGTAATTCGCTCA,43.1 Kd / Kd of best base at the position
17,CACGGAATTAGCTCA,38.4 Kd / Kd of best base at the position
18,CACGTAAATAGCTCA,54.5 Kd / Kd of best base at the position
19,CACTTAATTAGCTCA,2.71 Kd / Kd of best base at the position
20,CACGTAATTATCTCA,1.9 Kd / Kd of best base at the position
